KAT2A inh = blocks human GCN5L2 histone acetyltransferase; Q92830; GCN5L2 HAT assay, ThioGlo1 CoA-SH fluorescence; Potency, µM (doses to about 58.9 µM), most hits filed as inhibitors; hit rate 0.21% among 390,000; AID 504327
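Enzyme at 20nM final was mixed with library compounds for 15 min at room temperature. Peptide H3(1-25) at 75uM, acetyl-CoA at 70uM and ThioGlo1 at 50uM were then added. Plates were read immediately and after 20 min (Ex340nm/Em540nm).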
RECQ1 inh = blocks DNA unwinding by human RECQ1; P46063; AID 2549; Potency, µM (titrated, usually from 57.3 µM), actives largely listed as inhibitors; hit rate 0.54% among 240,000; RECQ1 DNA unwinding, red fluorescence kinetic read; further: nearly all actives have a fitted effect of over 30% in size
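RECQ1T1 50 nM; forked duplex (20 bp + 30-nt ss tails) 200 nM, ATP 2 mM final; pH 8.0, 2 mM MgCl2, 2.5 ug/ml poly(dI-dC); 15 min compound preincubation; discontinuous kinetic read over 2 h at RT.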
BLM helicase inh = Bloom syndrome helicase (human) inhibition; P54132; AID 2528; hit rate 0.2% among 350,000; Potency, µM (titrated, usually from 56.1 µM), usual class: inhibitors; recombinant BLM DNA unwinding, fluorescence dequenching; further: nearly all actives have a fitted effect of over 35% in size
TDP1 block = TDP1 (human) enzyme inhibition | recombinant TDP1, AlphaScreen DNA substrate cleavage | Potency, µM (titrated, usually from 130 µM), actives largely listed as inhibitors | hit rate 0.28% among 350,000 | Q9NUW8 | AID 485290; further: nearly all actives have a fitted effect of over 40% in size
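Steps: enzyme plus compound, 15 min RT; add biotin/phosphotyrosine-FITC oligonucleotide (15 nM final), react 5 min; add donor/acceptor beads (10 ug/ml final), 10 min; read AlphaScreen. Tdp1 at 1 nM final.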
JMJD2E inh = JMJD2E (human) inhibition; B2RXH2; AID 2147; hit rate 1.6% among 230,000; Potency, µM (doses to about 57.1 µM), hits mostly inhibitors; JMJD2E catalytic domain, FDH-coupled NADH fluorescence (FDH is formaldehyde dehydrogenase); further: nearly all actives have a fitted effect of over 50% in size
Target sequence (B2RXH2 1-337 limits assumed): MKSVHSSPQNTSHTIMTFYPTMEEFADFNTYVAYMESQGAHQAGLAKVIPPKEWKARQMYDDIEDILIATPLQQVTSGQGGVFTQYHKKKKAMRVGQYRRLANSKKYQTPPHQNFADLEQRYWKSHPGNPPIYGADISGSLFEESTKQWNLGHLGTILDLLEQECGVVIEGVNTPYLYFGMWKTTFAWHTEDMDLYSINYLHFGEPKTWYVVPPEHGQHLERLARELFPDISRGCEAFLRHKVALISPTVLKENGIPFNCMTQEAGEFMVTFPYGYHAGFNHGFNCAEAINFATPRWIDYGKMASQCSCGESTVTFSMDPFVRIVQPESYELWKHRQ
APE1 inh = APE1 (human) endonuclease inhibition; recombinant APE1, TAMRA/BHQ-2 abasic DNA cleavage fluorescence; hit rate 0.35% among 350,000; AID 2517; Potency, µM (doses to about 65.8 µM), most hits filed as inhibitors; further: nearly all actives have a fitted effect of over 55% in size
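Activity was derived from the fluorescence gain between first and third kinetic reads (60 s intervals, ex 525/em 598 nm) after 50 nM THF-abasic TAMRA/BHQ-2 duplex was added to 0.75 nM APE1 preincubated 15 min with compound.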
A number is an active result; 0 = inactive; ? = inconclusive; - = no result given; ! = a repeat was not active; [ ] = remark or other dose. The sample as a whole holds a higher share of hits than the screen did. Unless noted, the call rests on the fitted dose curve; in most records, active means well fitted curve in the direction sought with a large enough effect; inconclusive means small, poorly fitted or top-dose-only effect, or another doubt; inactive means no such curve, though single readings can be large; an effect the other way counts as inactive or inconclusive.

SMILES	KAT2A inh	RECQ1 inh	BLM helicase inh	TDP1 block	JMJD2E inh	APE1 inh
O=C(CSc1ccc2nnc(-c3ccccn3)n2n1)N1CCN(c2ccccc2)CC1	0	40µM	0	0	0	0
CC(C)(C)OC(=O)N1CCC(c2c(C(=O)Nc3ccc4c(c3)OCCO4)cnn2-c2ccc(F)cc2F)CC1	0	-	0	0	-	-
O=C(Nc1ccccc1)c1ccc2nc(-c3ccco3)c(-c3ccco3)nc2c1	?	0	32µM	0	?	0
O=C(CNC(=O)c1cccs1)N/N=C/c1ccc(O)cc1O	0	0	0	0	3.16µM	0
COC(=O)C1C2CC3c4[nH]c5cc(OC)ccc5c4CCN3CC2CC(OC(=O)c2cc(OC)c(OC)c(OC)c2)C1OC (stereo unspecified)	-	0	0	0	20µM	?
O=C1S/C(=C\C=C\c2ccco2)C(=O)N1c1ccc(O)cc1	0	0	25µM	0	0	0
Oc1ccc2ccccc2c1/C=N/Nc1ccccc1	0	0	0	0	7.94µM	0
CS(=O)(=O)N1CCN(c2ccc([N+](=O)[O-])c(NCc3ccccc3)c2)CC1	0	0	0	0	0	0
COc1cccc(C2=Nn3c(nnc3-c3ccccc3C)SC2)c1	-	0	0	0	-	0
Cc1csc2ncc(C(=O)NCc3ccco3)c(=O)n12	0	?	0	45µM	?	?
CCCC(=O)OCCNc1cc(SCc2ccco2)c2nonc2c1[N+](=O)[O-]	0	0	13µM	0	0	0
COc1ccc(CCNc2ncnc3cc(OC)c(OC)cc23)cc1OC	0	0	0	0	0	0
O=C1NC(=O)/C(=C/c2cccn2-c2ccc(P(=O)(O)O)cc2)N1	-	-	-	-	-	0
Cc1ccc(NC(=O)c2c(C)oc3ccc(O)c(CN4CCCCCC4)c23)cc1	0	-	0	0	-	-
O=C1c2ccccc2C(=O)c2c(O)c(O)cc(O)c21	7.9µM!	6.3µM	0	?	22µM	19µM
CN1CCN(c2ncc3nc(-c4cc(F)cc(F)c4)c(=O)n(CCC#N)c3n2)CC1	25.1µM	0	0	-	-	0
CCOC(=O)c1c(/C=N/Nc2ccccc2)c2sc(C)cc2n1C	0	-	-	-	-	0
COc1cc(/C=C2/CC/C(=C/c3ccc(O)c(OC)c3)C2=O)ccc1O	0	0	0	-	11µM	0
Cc1nn(-c2ccc(F)cc2)c(Cl)c1/C=N/NC(=O)c1cccs1	0	0	0	79µM	0	0
CCCCNC(=O)C(C#N)c1nc2ccccc2nc1N1CCN(c2ccccc2F)CC1 (stereo unspecified)	0	0	0	0	32µM	0
Cc1cc(Nc2cccc(C(F)(F)F)c2)nc2ccc(NC(=O)c3cccnc3)cc12	0	-	0	0	-	-
Cc1c(Cl)cccc1NS(=O)(=O)c1cc2c(cc1F)NC(=O)CC2	-	-	-	0	-	-
Cc1cc(NS(=O)(=O)c2ccc(NC(=O)c3cc4c(=O)n5ccccc5nc4s3)cc2)nc(C)n1	0	0	0	39.8µM	?	?
CCCCN(C)CC(O)Cn1cc(/C=C/C(=O)c2ccc(OC)c(OC)c2)c2ccccc21 (stereo unspecified)	0	-	0	0	-	-
O=C1CCCC2=C1C1(CCC1)N=C(Nc1nc3ccccc3o1)N2	-	-	-	0	-	-
SMILES	KAT2A inh	RECQ1 inh	BLM helicase inh	TDP1 block	JMJD2E inh	APE1 inh
COc1ccc(C2Nc3ccccc3C(=O)N2Cc2ccc(C(C)(C)C)cc2)cc1COc1ccc(NC(C)=O)cc1 (stereo unspecified)	-	-	-	0	-	-
COCCNC(=O)c1noc2c1CCc1cc(OC)ccc1-2	0	0	0	0	0	0
NC(=O)c1nc(-c2ccc(F)c(F)c2)nc2c1[nH]c(=O)n2-c1cccc(Cl)c1	0	-	0	0	-	-
O=CN/N=C/c1c(O)ccc2ccccc12	0	0	0	0	11.2µM	0
Cc1ccc(-n2nc3c(N4CCC(C(=O)NCc5cccc(F)c5)CC4)nnc(C)c3c2C)cc1	0	-	0	40µM	-	0
O=C(O)CC(C(=O)O)N1C(=O)/C(=C/C=C/c2ccco2)SC1=S (stereo unspecified)	0	4µM	0	-	11µM	1µM
CN(N=O)C(=O)N[C@@H]1[C@@H](O)[C@H](O)[C@@H](CO)O[C@@H]1O	-	-	-	-	-	0
O=[N+]([O-])c1ccc(O)c(N=Cc2sc3ccccc3c2O)c1	0	0	0	0	7.08µM	?
